RORg inh: qHTS for inhibitors of ROR gamma transcriptional activity. Drosophila S2 Gal4-RORgamma UAS-luciferase reporter, 20 h. Potency, µM (top dose mostly 53.6 µM), for inactives: top-dose activity change, negative = inhibition, usual class: inhibitors. 5.4% of 310,000 active. AID 2551, 2010; further: potency means the concentration at half of the fitted maximal effect; nearly all actives have a fitted effect of over 60% in size
Target sequence (P51450 whole entry, looked up, the tested form may be a part): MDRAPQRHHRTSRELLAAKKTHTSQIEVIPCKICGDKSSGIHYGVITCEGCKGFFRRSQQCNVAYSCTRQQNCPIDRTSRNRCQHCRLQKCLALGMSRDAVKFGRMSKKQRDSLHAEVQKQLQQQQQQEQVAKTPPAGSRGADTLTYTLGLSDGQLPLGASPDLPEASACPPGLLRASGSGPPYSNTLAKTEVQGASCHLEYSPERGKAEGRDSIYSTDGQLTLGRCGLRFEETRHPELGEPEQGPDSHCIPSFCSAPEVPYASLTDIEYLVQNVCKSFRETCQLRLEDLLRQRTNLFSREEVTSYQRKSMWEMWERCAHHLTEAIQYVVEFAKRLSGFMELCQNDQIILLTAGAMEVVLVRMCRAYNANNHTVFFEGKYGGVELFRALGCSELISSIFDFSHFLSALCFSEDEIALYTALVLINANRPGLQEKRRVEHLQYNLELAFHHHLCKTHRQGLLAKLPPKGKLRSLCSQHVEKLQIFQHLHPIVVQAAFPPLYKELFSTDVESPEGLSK
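A Gal4/UAS one-hybrid system in insect cells: metallothionein-promoter Gal4–ROR gamma fusion plus Photinus luciferase reporter. Copper sulfate 700 uM final, 20 hr ambient incubation, luminescent detection after 10 min with reagent.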
Coupling enz: qHTS Assay for Inhibitors of Fructose-1,6-bisphosphate Aldolase from Giardia Lamblia: Coupling assay counterscreen; coupling enzyme system counterscreen, AmpLite Red fluorescence; activity change, negative = inhibition, % at 58.2 µM, hits read low; 0.67% of 290,000 active; AID 2472, 2010; in the data active means activity change below about -30%
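Counterscreen of the coupled detection system alone, without aldolase: glyceraldehyde-3-phosphate coupling enzymes plus AmpLite Red readout. Compounds at 57.5 uM final, 10 min RT preincubation, 20 min RT reaction, fluorescence 525/598 nm.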
ELG1 repair inh: qHTS screen for small molecules that inhibit ELG1-dependent DNA repair in human embryonic kidney (HEK293T) cells expressing luciferase-tagged ELG1; HEK293T ELG1-luciferase reporter, luminescence, 16 h; DNA damage induced by 5-fluorouridine; Potency, µM (highest dose often 46.1 µM), inactives show top-dose activity change, negative = inhibition, actives largely listed as inhibitors; 2.3% of 330,000 active; further: potency means the concentration at half of the fitted maximal effect; nearly all actives have a fitted effect of over 55% in size
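Luminescence from the luciferase reporter, measured 30 min after ONE-Glo reagent at room temperature, was the read-out. Beforehand, 2,000 cells per well were exposed for 16 hr at 37 °C to 5-fluorouridine together with compound or vehicle.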
TSHR antag: Antagonists of the Thyroid Stimulating Hormone Receptor: HTS campaign; activity change, negative = inhibition, % at 11.5 µM; Thyrotropin receptor (Homo sapiens), P16473; AID 504810, 2011; 0.2% of 330,000 active; TSHR-expressing cells, TSH-stimulated cAMP HTRF, 2 h; hits give low values;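 active means activity change below a set negative limit, meaning inhibition stronger than a set level, cut at about -70% in these data; inconclusive means activity change between two set negative limits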
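Cell-based HTRF cAMP assay; TSHR cells + compound, TSH EC80 (4nM final), 2 h, 37 deg C. Lysis with anti-cAMP cryptate and cAMP-d2, 30 min RT, read 665/620 nm.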
VP16 counter: VP16 counterscreen qHTS for inhibitors of ROR gamma transcriptional activity | Potency, µM (titrated, usually from 53.6 µM), inactives show at the highest dose activity, negative = inhibition, usual class: inhibitors | 3.5% of 310,000 active | Drosophila S2 Gal4-VP16 UAS-luciferase, luminescence, 20 h | AID 2546, 2010;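 further: Gal4-VP16 expression switched on by copper sulfate through the metallothionein promoter; potency means the concentration at half of the fitted maximal effect; nearly all actives have a fitted effect of over 50% in size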
Starred values were filed as active, the others as inactive; u = inconclusive; x = not tested or not shown; [ ] = dose if it differs, or a comment. Compounds with a hit are over-represented: about 8% of the library has one in this group of screens. Unless noted, the call rests on the fitted dose curve; in most records, active means well fitted curve in the direction sought with a large enough effect; inconclusive means small, poorly fitted or top-dose-only effect, or another doubt; inactive means no such curve, though single readings can be large; an effect the other way counts as inactive or inconclusive. On the % scale 0 is the no-effect control and ±100 the full control effect.

SMILES	RORg inh	Coupling enz	ELG1 repair inh	TSHR antag	VP16 counter
N/C(=N\OC(=O)c1ccc2ccccc2c1)c1ccncc1	-30%	0	u	-1	-21%
C[C@@H]1CN([C@@H](C)CO)C(=O)c2cc(NC(=O)Nc3ccccc3)ccc2O[C@H]1CN(C)C(=O)Nc1cccc2ccccc12	x	x	15µM*	-3	x
NC(=O)c1ccc(N=Cc2ccc([N+](=O)[O-])s2)cc1	u	-31*	u	-7	5.6µM*
Cc1cc(NC(=O)c2cc(-c3cccnc3)nc3c(C)c(C)ccc23)no1	u	-3	23µM*	1	-26%
CCn1c(CC(=O)Nc2ccc(F)cc2)nnc1SCC(=O)Nc1nnc(C)s1	2%	-10	10%	16	4%
O=C(CN1CCCCC1)Nc1nc(-c2ccc(Cl)cc2)cs1	0%	1	-3%	-4	-25%
Cc1ccc(C)c(NC(=S)NNC(=O)c2ccc(Br)o2)c1	u	-2	-2%	7	-22%
CN(CC(=O)Nc1ccccc1Br)c1ncnc2sccc12	u	0	12µM*	-6	u
CCCCn1c(N)c(N(CCOC)C(=O)c2ccc(C)o2)c(=O)[nH]c1=O	x	x	28%	5	x
Cc1nc2ccccc2c(=O)n1/N=C/c1cn[nH]c1-c1ccccc1	u	-1	u	-4	-8%
O=C(N/N=C/C=C/c1ccccc1[N+](=O)[O-])c1cc(-c2ccccc2)n[nH]1	7.1µM*	4	u	-18	14µM*
Cc1cc(O)cc(O)c1C(=O)Cc1ccccc1	u	0	10µM*	4	u
CC(=O)Nc1cccc(NC(=O)c2cc(-c3cccnc3)nc3ccc(Br)cc23)c1	u	x	u	-6	u
COc1cccc(N2CCN(C(=O)c3ccc4nc(N5CCC(C)CC5)sc4c3)CC2)c1	13µM*	3	u	0	-20%
CC[C@]1(c2ccccc2)NC(=O)NC1=O	-9%	-3	x	x	-13%
CC[C@H]1C2=C3C(CC[C@H]4C(OCc5ccc(F)cc5C(F)(F)F)OC[C@](C)([C@@H]34)N(C(=O)OC(C)(C)C)C2)C2COC(=O)OCC21 (stereo partly drawn)	5%	-7	x	x	3%
N#C/C(=C\Nc1ccccc1O)c1nc2ccccc2o1	u	-5	u	21	3.5µM*
C=CCSc1nnc(NC(=O)c2c(CC)noc2C)s1	x	x	15%	-2	x
COCCC1CCCCN1C(=O)c1ccc2nc(Cc3ccccc3F)oc2c1 (stereo not drawn)	-20%	0	u	0	0%
CC(=O)Nc1ccc(S(=O)(=O)N2CCN(C(=O)c3ncoc3-c3ccccc3C)CC2)cc1	-2%	1	-25%	3	-11%
COc1cccc(-c2nc(NCc3cccnc3)c3ccccc3n2)c1	-23%	1	x	x	-9%
CC(/C=C/c1ccccc1)=N\NC(=O)c1cc(C)nc2ccccc12	14µM*	2	1%	4	u
CCN1CN(CCc2ccccc2)CNC1=S	13µM*	-1	4%	4	u
CN1CCN(C(=O)CCN2C(=O)/C(=C\c3ccccc3F)SC2=S)CC1	5.6µM*	0	2%	8	-17%
COc1ccc(CN(C)C(=O)C23CC4CC(CC(Cl)(C4)C2)C3)c(OC)c1OC	u	2	26µM*	-11	-9%
SMILES	RORg inh	Coupling enz	ELG1 repair inh	TSHR antag	VP16 counter
CCOc1ccccc1N1C(=O)CN(Cc2ccc(OC)c(OC)c2)C1=S	0%	5	u	1	1%
O=C(Cn1cncn1)N/N=C/c1ccccc1O	8.9µM*	4	u	-1	u
CC(C)Cn1c(N)c(C(=O)COC(=O)c2cccn2C)c(=O)n(C)c1=O	x	x	9.2µM*	x	x
CCOc1ccc(Oc2ccc(S(=O)(=O)N3CCOCC3)cc2N)cc1	30%	-1	9.2µM*	2	3%
CCN1CCN(c2ccc(Cl)cc2NC(=O)c2ccco2)CC1	x	x	-9%	11	x
O=C1c2ccccc2C(=O)N1c1ncc(Cc2ccc(Cl)cc2)s1	-22%	6	u	-15	-6%
O=C(CSc1nnc(-c2cc3ccccc3cc2O)n1Cc1ccco1)c1ccc(F)cc1	-33%	-1	u	5	14µM*
COc1cccc(CC(NC(C)=O)C(=O)NC2CCN(c3c(Cc4ccccc4)c(C)nc4ncnn34)CC2)c1 (stereo not drawn)	u	3	u	-7	-1%
S=c1[nH]ncn1/N=C/c1cccc(Oc2ccccc2)c1	2.8µM*	-7	u	-12	7.1µM*
COCCN(C(=O)CCC(=O)Nc1cc(C)on1)C(C(=O)NC(C)(C)C)c1cccc(OC)c1OC (stereo not drawn)	-1%	3	-1%	11	-16%
COc1ccc(NC(=O)CS(=O)(=O)c2cn(CC(=O)N(C(C)C)C(C)C)c3ccccc23)c(OC)c1	-17%	x	u	16	0%
Cc1ccc(NC(=S)NCCSc2ccc(Cl)cc2)c(C)c1	0.79µM*	-6	-14%	23	1µM*
O=C(Nc1cccc(S(=O)(=O)N2CCOCC2)c1)C1CCN(S(=O)(=O)c2ccccc2)CC1	x	x	-23%	-12	x
CCOc1cc(NC(=O)C2CC2)c(OCC)cc1NC(=O)c1cccc(F)c1	6%	-1	-4%	-89*	-12%
CC(C)(C)c1ccc(C(=O)CC(Sc2ccc(Cl)cc2)C(=O)O)cc1 (stereo not drawn)	1.6µM*	22	u	-43	6.3µM*
CCCn1c(N)c(N2CCCCC2)c(=O)n(CC(=O)Nc2ccccc2C(F)(F)F)c1=O	x	x	1%	0	x
CCOc1cc(C(=O)OCC(=O)c2c(C)[nH]c3ccccc23)ccc1OCC(=O)N1CCOCC1	17%[10 µM]	0	16µM*	-4	-7%
COCCn1c(-c2ccc(OC)cc2)nc2ccccc21	-21%	2	u	11	14%
Cc1ccc(-c2nc(CS(=O)CC(=O)NCc3ccc(Cl)cc3)c(C)o2)cc1 (stereo not drawn)	13µM*	4	-8%	27	0%
O=C(Cc1ccc([N+](=O)[O-])cc1)c1c(O)cc(O)cc1O	u	1	11%	-13	0%

Source: PubChem BioAssay (National Center for Advancing Translational Sciences (NCATS))
